Here are results for 59 sequences from the supplement of paper PMC10338343.

± gives the standard deviation.

Assay [1] has as its system MILI (PIWIL2) piRISC loaded with L1MC piRNA (26 nt). Kind of assay: pre-steady-state target cleavage rate (min^-1); guide: L1MC piRNA 5'p-UAACUAAAUACUAUGCAAGCUGUAGG; higher = faster piRNA-guided slicing of the target. The conditions noted are these: auxiliary factor: 500 nM mouse GTSF1. In a few lines:
(§1)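 Three pooled Cleave-'n-Seq trials supplied the data, with k3 capped at 0.0001 min^-1. In each, […] transcribed, DNA-blocked target RNA library and 1 nM active affinity-purified piRISC with one synthetic guide reacted in HEPES–potassium acetate buffer at 33 °C for 0–8 or 0–960 min, with or without 500 nM GTSF1 partner protein. Uncleaved targets were sequenced and normalised to depth and to weakly complementary targets. A burst-and-steady-state fit provided the pre-steady-state cleavage rate.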

In assay [2] the test system is EfPiwi piRISC loaded with L1MC piRNA (26 nt). The assay is described as follows: pre-steady-state target cleavage rate (min^-1); auxiliary factor: 500 nM Ephydatia muelleri Gtsf1; guide: L1MC piRNA 5'p-UAACUAAAUACUAUGCAAGCUGUAGG; MIWI and MILI are mouse PIWI proteins and EfPiwi is from a freshwater sponge; tags in brackets are library labels; higher = faster piRNA-guided slicing of the target. An outline of the steps:
as §1

Consider UCCUGGAACAGCUUGCUUAGUAUUAAGUUA, for which the entries for the “pre-steady-state target cleavage rate” value in assay [1] and in assay [2] were 0.179 ± 0.026 and 0.00237 ± 0.002, respectively.
For UCCUCCUACAGCUUGCAUUGUAUUUAGAAA, in that order: 0.0778 ± 0.019 and 0.00363 ± 0.0015.
For UCCUCCUACUCGUUGCAUAGUAUUUAGAAA, in that order: 0.076 ± 0.019 and 0.004 ± 0.0035.
In the case of UCCUGGAACACCUUGCAUAGUAUUUUGUUA, the “pre-steady-state target cleavage rate” value was determined as 0.14 ± 0.035 in assay [1] and 0.00343 ± 0.0029 in assay [2].
For UCCUGCAACAGCUUGCAUAGUAUUUAGAUA the same measures were 0.125 ± 0.024 and 0.00372 ± 0.002.
For UCCUCCUACAGCUUGCAUAAGUAUUUAGUUA, in that order: 0.0109 ± 0.0055 and 0.00345 ± 0.0019.
For UCCUCCUACAGCUUGCAAAGUAUUUAGAUA the same measures were 0.0875 ± 0.015 and 0.00419 ± 0.0024.
On to UCCUGGAUGUGCUUGCAUAGUAUUUAGUCUA, for which the “pre-steady-state target cleavage rate” value worked out at 0.0182 ± 0.006 in assay [1] and 0.00336 ± 0.0024 in assay [2].
For UCCUCCUACAGCUUGCAUAGUUAAUAGUAA the same measures were 0.0122 ± 0.0056 and 0.00511 ± 0.003.
Turning to UCCUGGAUGUGCUUCCAUAGUAUUUAGUAA, the entries for the “pre-steady-state target cleavage rate” value in assay [1] and in assay [2] were 0.0304 ± 0.012 and 0.00486 ± 0.003, respectively.
For UCCUCCUACAGGAUGCAUAGUAUUUACAAA the same measures were 0.0521 ± 0.011 and 0.0028 ± 0.0027.
As for UCCUGGUACAGCUUGCAAAGUAUUUUCAAA, the results for the “pre-steady-state target cleavage rate” value in assay [1] and in assay [2] were 0.0283 ± 0.012 and 0.00424 ± 0.0036, respectively.
On to UCCUCCUACAGCUUGCAUACUAAUUAGUUA, for which the “pre-steady-state target cleavage rate” value in assay [1] was 0.0267 ± 0.0069; in assay [2], 0.00358 ± 0.0017.
For UCCUCCUACAGCUUGCAUAGUAAAUAGUAA the same measures were 0.119 ± 0.025 and 0.00375 ± 0.0025.
For UCCUGCUACAGCUUGGAUAGUAUUUAGAUA the same measures were 0.0476 ± 0.016 and 0.00339 ± 0.001.
On to UCCUGGUACAGCUUGCAUAGUAUUAAGUAA, for which the entries for the “pre-steady-state target cleavage rate” value in assay [1] and in assay [2] were 0.128 ± 0.035 and 0.0031 ± 0.0028, respectively.
For UCCUCCUACAGCUUGCAAUAGUAUUUAGUUA the same measures were 0.0415 ± 0.01 and 0.0427 ± 0.014.
For UCCUGCUACAGCUUGCAUAUAUUUAGUUA, in that order: 0.046 ± 0.011 and 0.00528 ± 0.0031.
For UCCUCGAUCAGCUUGCAUAGUAUUUUCAAA the same measures were 0.0652 ± 0.014 and 0.00433 ± 0.0023.
On to UCCUGGAUGUGCUUGCAUAGCAUUUAGUUA, for which the “pre-steady-state target cleavage rate” value in assay [1] worked out at 0.0436 ± 0.012; in assay [2], 0.00505 ± 0.0018.
As for UCCUCCUUCAGCUUGCAUAGUAUUUACUUA, the results for the “pre-steady-state target cleavage rate” value in assay [1] and in assay [2] were 0.132 ± 0.023 and 0.00514 ± 0.0032, respectively.
For UCCUGGAUGUCCUUGCAUAGUAUGUAGUUA, in that order: 0.107 ± 0.022 and 0.00374 ± 0.0037.
For UCCUGGAACAGCUUGCAUAGUAAUUAGAUA the same measures were 0.0936 ± 0.022 and 0.00318 ± 0.0015.
For UCCUCCUACAGCUUGCAUACUAUUUACAAA, in that order: 0.0449 ± 0.012 and 0.0038 ± 0.0031.
UCCUGGAUCAGCUUGCAUAGUAUUUUCAUA: the “pre-steady-state target cleavage rate” value in assay [1] stood at 0.0451 ± 0.011; in assay [2], 0.00263 ± 0.0022.
For UCCUCCUACAGCUUCGAUAGUAUUUAGUAA the same measures were 0.217 ± 0.02 and 0.00413 ± 0.0021.
For UCCUGGAUCAGCAUGCAUAGUAUUUACAAA, in that order: 0.0991 ± 0.019 and 0.00615 ± 0.0038.
For UCCUGGUACAGCUUGCAUAGUAUUUUGAUA, in that order: 0.0966 ± 0.025 and 0.00381 ± 0.0026.
Turning to UCCUGGUACUCCUUGCAUAGUAUUUAGUAA, the “pre-steady-state target cleavage rate” value in assay [1] amounted to 0.131 ± 0.032; in assay [2] it was 0.00302 ± 0.002.
For UCCUCCUACAGCUUGCAUAGUUUUUUCAAA the same measures were 0.0513 ± 0.014 and 0.00481 ± 0.0034.
For UCCUGGAACAGCUUGCAUAGUAUUUAUGUUA, in that order: 0.127 ± 0.018 and 0.0035 ± 0.002.
On to UCCUCCUACAGCUUGCAUAGUAUUAGUUA, for which the figures for the “pre-steady-state target cleavage rate” value in assay [1] and in assay [2] were 0.273 ± 0.024 and 0.00402 ± 0.0027, respectively.
For UCCUGGAUGAGCUUGCAUUGUAUUUAGAAA the same measures were 0.0178 ± 0.0069 and 0.00384 ± 0.0021.
For UCCUCCUACAGCUUGCAUAGUUUUUAGAAA, in that order: 0.0703 ± 0.019 and 0.00527 ± 0.0024.
For UCCUGCUACAGCUAGCAUAGUAUUUAGUAA the same measures were 0.212 ± 0.019 and 0.00623 ± 0.002.
Regarding UCCUGCUAAAGCUUGCAUAGUAUUUAGUUA, the results for the “pre-steady-state target cleavage rate” value in assay [1] and in assay [2] were 0.177 ± 0.035 and 0.00411 ± 0.0014, respectively.
For UCCUGCUACAGCUUGCAUACUAUUAAGUUA, the “pre-steady-state target cleavage rate” value in assay [1] worked out at 0.0719 ± 0.018; in assay [2], 0.00453 ± 0.0019.
For UCCUGCUACAGCAUGCAUACUAUUUAGUUA the same measures were 0.148 ± 0.028 and 0.00525 ± 0.0021.
For UCCUGGAUGUGCUUCCAUAGUAUUUAGUUA the same measures were 0.0271 ± 0.0077 and 0.00277 ± 0.0019.
For UCCUGGAUGUGCUUGUCAUAGUAUUUAGUUA, in that order: 0.0294 ± 0.0075 and 0.00492 ± 0.0031.
UCCUCCUACAGCUUGCAUAGUAUAAUGAAA: the “pre-steady-state target cleavage rate” value in assay [1] was determined as 0.0878 ± 0.019; in assay [2] it was 0.00235 ± 0.0022.
With UCCUGGAUCAGCUUGCUUAGUUUUUAGUUA, the entries for the “pre-steady-state target cleavage rate” value in assay [1] and in assay [2] were 0.0369 ± 0.011 and 0.00518 ± 0.0042, respectively.
For UCCUGGAACAGCUUGCUUAGUAUUUAGAUA, in that order: 0.176 ± 0.017 and 0.00448 ± 0.0027.
For UCCUGCUACAGCUUGCUAUAGUAUUUAGUUA, in that order: 0.05 ± 0.017 and 0.0075 ± 0.002.
For UCCUCCUACAGGUUGCAUAGUAUUUACAAA, in that order: 0.052 ± 0.014 and 0.00321 ± 0.0024.
As for UCCUGCUACAGCUUGCAUAGUAUUUACAAA, the “pre-steady-state target cleavage rate” value in assay [1] came to 0.153 ± 0.039; in assay [2] it was 0.00255 ± 0.0022.
For UCCUCGUACAGCUUCCAUAGUAUUUAGUUA, in that order: 0.0687 ± 0.018 and 0.00339 ± 0.0014.
For UCCUGGAUGUGCUUGCAUAGUAUUUAGAUUA, in that order: 0.0647 ± 0.016 and 0.00327 ± 0.0022.
As for UCCUCCUACAGCUUGCAUAGUAUUUAGGUA, the “pre-steady-state target cleavage rate” value in assay [1] came to 0.152 ± 0.045; in assay [2], 0.00476 ± 0.0017.
Turning to UCCUGGAACAGCUUGCAUAGUAUAAAGUUA, the “pre-steady-state target cleavage rate” value in assay [1] was found to be 0.196 ± 0.029; in assay [2] it was 0.00389 ± 0.0023.
For UCCUCCUACAGCUUGCAUAGUAUUUAGAAA, in that order: 0.18 ± 0.028 and 0.00581 ± 0.0024.
For UCCUGGAUGUCCUUGCAUAGUAUUUGAGUUA, the figures for the “pre-steady-state target cleavage rate” value in assay [1] and in assay [2] were 0.169 ± 0.043 and 0.00517 ± 0.0037, respectively.
For the sequence UCCUGGAUGAGCUUGCAUAGUAUUUACAUA, the results for the “pre-steady-state target cleavage rate” value in assay [1] and in assay [2] were 0.0149 ± 0.0065 and 0.00323 ± 0.0028, respectively.
Take UCCUCCUACAGCUUGCAUAGUAUUUAUUA: the “pre-steady-state target cleavage rate” value in assay [1] came to 0.0949 ± 0.023; in assay [2] it was 0.00539 ± 0.0031.
For UCCUGCUACAGCUUGCAUAGUAUAUUGUUA, in that order: 0.187 ± 0.036 and 0.00351 ± 0.0021.
For UCCUCCUACAGCUUGCAUAGUUUUUUGUUA, in that order: 0.0587 ± 0.013 and 0.00441 ± 0.0026.
For UCCUGCUACAGCUUGCUUAGUAUUUAGAAA the same measures were 0.0602 ± 0.019 and 0.00409 ± 0.0022.
On to UCCUGGUACAGCUUGCAUAGUAAUUAGUAA, for which the figures for the “pre-steady-state target cleavage rate” value in assay [1] and in assay [2] were 0.212 ± 0.037 and 0.00568 ± 0.0029, respectively.
For UCCUGGAACAGCUUGCAUAUUAUUUAGUUA the same measures were 0.0696 ± 0.008 and 0.0169 ± 0.0055.
